Values without a mark were called inactive. The source made the active and inactive calls. Calls come from the whole dose curve; as a rule, active = well fitted curve in the direction sought with a large enough effect in the repeat runs; inconclusive = weak or mixed curves; inactive = flat fitted curve, though single readings scatter. Starred links: 1 amine or outer side, 2 acyl side, 3 side chain; linkers in the order of their positions; H or OH if unused. Positions of bridges follow the written chain, without caps; N, C: chain ends. Non-standard residues stand in square brackets, D forms with d. Residues, ends and D or L forms follow the SMILES beside them. Chains are numbered I, II in the order given. Actinocin(9to1) = Cc1c2oc3c(C)ccc(C(=O)[*:1])c3nc-2c(C(=O)[*:2])c(N)c1=O; NMeV = CN[C@H](C(=O)O)C(C)C; Sar = CNCC(=O)O
% is set by controls: 0 for no effect and ±100 for the full control effect.

This assay in a line: qHTS assay to test for compound auto fluorescence at 590 nm (red) in HepG2 cell free culture (AID 720684). The note with it: cell-free medium autofluorescence, red 540/590 nm; series mostly up to 91.3 µM; fluorescence, % of Rose Bengal: at the top concentration. The text has this: U.S. Tox21 Program National Center for Advancing Translational Sciences [NCATS] NIH Chemical Genomics Center [NCGC] U.S. Environmental Protection Agency [EPA] National Institutes of Environmental Health Sciences [NIEHS] National Toxicology Program [NTP] U.S. Food and Drug Administration [FDA] Tox21 Assay Overview: Compound auto fluorescence often interferes with screening of the compound library against various biological targets and signaling pathways. Some of these compounds may have fluorophoric properties. Such properties may interfere with the assay outputs resulting in false positives and/or negatives. To decrease such complications and ensure the compound activities are relevant in terms of biological response, the Tox21 10K compound library was screened for auto fluorescence. From the fluorophores used as reporter signals in our screening assays, the auto fluorescence equivalencies of compounds against three fluorophores have been evaluated: Triamterene, Fluorescein and Rose Bengal sodium for blue, green and red fluorescence, respectively. The fluorescence intensities were measured using Excitation/Emission wavelengths at 405/460nm, 485/535nm and 540/590nm for blue, green and red labels, respectively. This assay includes the red fluorescence data.
Tox21 Assay Protocol Summary: 5 uL of culture medium (MEM containing 10% FBS) per well was dispensed into black wall/clear bottom 1536-well plates using a Multidrop Combi Dispenser (ThermoFisher Scientific, Waltham, MA). After 23 nL compound or DMSO vehicle was transferred into assay plate by a pintool work station (Kalypsys, San Diego, CA), fluorescence intensities in the assay plates were measured by an Envision (PerkinElmer, Shelton, CT) plate reader using three labels for measuring blue, green and red fluorescence at […] 460, 535 and 590nm respectively.
Take `CCN(CC)C(=S)SSC(=S)N(CC)CC`: the compound was classed as inactive.
In the case of `c1ccc2cc3c(ccc4ccccc43)cc2c1`, the compound was called inactive.
For the compound `Cc1c2oc3c(C)ccc(C(=O)N[C@@H]4C(=O)N[C@H](C(C)C)C(=O)N5CCC[C@H]5C(=O)N(C)CC(=O)N(C)[C@@H](C(C)C)C(=O)O[C@@H]4C)c3nc-2c(C(=O)N[C@@H]2C(=O)N[C@H](C(C)C)C(=O)N3CCC[C@H]3C(=O)N(C)CC(=O)N(C)[C@@H](C(C)C)C(=O)O[C@@H]2C)c(N)c1=O` (I: T[dV]P[Sar][NMeV] / II: T[dV]P[Sar][NMeV]; ester I:1-I:C, II:1-II:C; linker I:N-II:N via Actinocin(9to1)), the result was inactive.
In the case of `Oc1ccc(Cl)cc1Cc1cc(Cl)ccc1O`, the call was inactive.
The same measure, in the same setting: next, `O=C(Nc1ccccc1SSc1ccccc1NC(=O)c1ccccc1)c1ccccc1`: “inactive”; `CCCOC(=O)c1cc(O)c(O)c(O)c1`: “inactive”; `CC(COc1ccccc1)N(CCCl)Cc1ccccc1` (stereo not given): “inactive”.
Regarding `CCCCCCC(O)CCCCCCCCCCC(=O)O` (stereo not given), the call was inactive.
Take `CNC1(C)C2CCC(C2)C1(C)C` (stereo not given): the “fluorescence, % of Rose Bengal” value is 0.103% [at 46 µM].
`OCCN1CCNCC1`: the result was inactive.
Regarding `CCCCC(CC)COC(=O)CC(C(=O)OCC(CC)CCCC)S(=O)(=O)O` (stereo not given), the compound was called inactive.
On the same count and under the same terms, the same measure for `O=C(Cl)c1cccc(C(=O)Cl)c1`: “inactive”; for `CC(C)(C)c1ccc(O)c(C(C)(C)C)c1`: “inactive”.
Regarding `OCCOCCN1CCN(C(c2ccccc2)c2ccc(Cl)cc2)CC1` (stereo not given), the result was inactive.
Take `c1ccc2c(c1)CCCC2C1=NCCN1` (stereo not given): the “fluorescence, % of Rose Bengal” value was -0.24% [at 46 µM].
As to `Cc1cccc([N+](=O)[O-])c1C(=O)O`, the “fluorescence, % of Rose Bengal” value was 0.0395%.
In the case of `Cc1scc2c1N(C(=O)CN1CCN(C)CC1)c1ccccc1NC2=O`, the “fluorescence, % of Rose Bengal” value was 0.056% [at 46 µM].
For the compound `CCn1c2ccccc2c2cc(N)ccc21`, the outcome was inactive.
Regarding `C=CC(=O)OCCCCCCOC(=O)C=C`, the call was inactive.
Turning to `O=C1OC2(c3ccc(O)cc3Oc3cc(O)ccc32)c2ccccc21`, the result was inactive.
Take `CC(=O)OCCOCCOCCOC(C)=O`: the compound was called inactive.
On to `CC(C)(c1ccccc1)c1ccc(Nc2ccc(C(C)(C)c3ccccc3)cc2)cc1`, for which the compound was classed as inactive.
As to `CC(C)(C)c1cc(C(C)(C)C)c(O)c(C(C)(C)C)c1`, the compound was called inactive.
For `O=C(O)CP(=O)(O)O`, the “fluorescence, % of Rose Bengal” value is 0.0341% [at 46 µM].
Consider `CC1=CC(=O)c2ccccc2C1=O`, for which the result was inactive.
Turning to `CO[Si](OC)(OC)c1ccccc1`, the “fluorescence, % of Rose Bengal” value was 0.0261%.
For the compound `C[N+]1([O-])CCOCC1`, the “fluorescence, % of Rose Bengal” value is -0.0773%.
On to `C=C(C)C(=O)O`, for which the outcome was inactive.
For the compound `CC[C@]1(O)C[C@@H]2CN(CCc3c([nH]c4ccccc34)[C@@](C(=O)OC)(c3cc4c(cc3OC)N(C)[C@H]3[C@@](O)(C(=O)OC)[C@H](OC(C)=O)[C@]5(CC)C=CCN6CC[C@]43[C@@H]65)C2)C1`, the result was inactive.
As to `CCCCCCCCCCCCCCCCCl`, the fluorescence, % of Rose Bengal is -0.0105% [at 18.6 µM].
Take `c1ccc2n[nH]nc2c1`: the outcome was inactive.
For `NC(N)=NC(=O)Cc1c(Cl)cccc1Cl`, the “fluorescence, % of Rose Bengal” value is -0.181% [at 46 µM].
For the compound `CC(C)(C)NCC(O)c1cc(O)cc(O)c1` (stereo not given), the “fluorescence, % of Rose Bengal” value was -0.0586% [at 46 µM].
For `CC(=O)CC(C)=O`, the “fluorescence, % of Rose Bengal” value is 0.218% [at 95.7 µM].
For `COC(c1ccccc1)(c1ccccc1)[C@H](Oc1nc(C)cc(C)n1)C(=O)O`, the “fluorescence, % of Rose Bengal” value was 0.52% [at 46 µM].
Consider `CCC(C)(C)C(=O)O[C@H]1C[C@@H](C)C=C2C=C[C@H](C)[C@H](CC[C@@H]3C[C@@H](O)CC(=O)O3)[C@H]21`, for which the compound was classed as inactive.
Consider `CN1C(=O)c2ccc([N+](=O)[O-])cc2C1=O`, for which the “fluorescence, % of Rose Bengal” value was -0.0325%.
For `CC[C@H]1CN2CCc3cc(OC)c(OC)cc3[C@@H]2C[C@@H]1C[C@H]1NCCc2cc(OC)c(OC)cc21`, the call was inactive.
On the same count and under the same terms, the same measure for `CC(=O)Nc1ccc(C(=O)CCl)cc1`: “inactive”.
For the compound `N[C@@H]1CONC1=O`, the “fluorescence, % of Rose Bengal” value is -0.108% [at 46 µM].

Source of the values: PubChem BioAssay (Tox21).
